Assay results: the supplement of paper PMC9794691

Assays:
H1975 [1] = assay: area under confluence curve of compound monotherapy; compare to DMSO control AUC of the same experiment (AUC (confluence x time, arbitrary))
Outline: (§1)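 Test compound alone was added at one dose (1 uM, or the highest with <50% parental inhibition) to adenocarcinoma lines seeded the previous day at 20,000–30,000 cells/well in 48-well plates with RPMI 1640 and 10% FBS at 37 °C and 5% CO2. The drug was refreshed with PBS washes every 3–4 days, and cultures were left drug-free from the DTP stage (10–21 days) while IncuCyte tracked confluence until wells given only an EGFR inhibitor regrew. Area under the confluence curve was obtained in Prism, as a median of triplicates where run, and compared against vehicle from the same experiment.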

HCC2279 [2] = assay: as above
Outline: as §1

HCC2935 [3] = assay: as above
Outline: as §1

HCC4006 [4] = assay: as above
Outline: as §1

HCC827 [5] = assay: as above
Outline: as §1

II-18 [6] = assay: as above
Outline: as §1

H1975 [7] = assay: area under confluence curve of osimertinib + compound combination regimen (DTP regrowth); compare to osimertinib-only DTP control AUC of the same experiment (AUC (confluence x time, arbitrary)); details: test compound dose 300 nM, DMSO control AUC in same experiment: 14522
Outline: (§2)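 The area under the IncuCyte confluence–time curve, calculated in Prism and taken as the median of triplicates where available, is the value reported. It was measured in EGFR-mutant NSCLC lines that received the EGFR inhibitor either alone, followed by a test compound, or together with a fixed-dose test compound until the persister stage (10–21 days) and then drug-free medium. Medium was refreshed every 3–4 days until the inhibitor-only wells were confluent again.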

HCC2279 [8] = assay: as above; details: test compound dose 300 nM, DMSO control AUC in same experiment: 40085
Outline: as §2

HCC2935 [9] = assay: as above; details: test compound dose 300 nM, DMSO control AUC in same experiment: 15413
Outline: as §2

HCC4006 [10] = assay: as above; details: test compound dose 300 nM, DMSO control AUC in same experiment: 10921
Outline: as §2

HCC827 [11] = assay: as above; details: test compound dose 300 nM, DMSO control AUC in same experiment: 48895
Outline: as §2

II-18 [12] = assay: as above; details: test compound dose 300 nM, DMSO control AUC in same experiment: 18482
Outline: as §2

## O=C(NC[C@H](O)CN1CCc2ccccc2C1)c1ccnc(NC2CCC2)c1
H1975 [1]; 300 nM, DMSO control AUC in same experiment: 20657
  area under confluence curve: 20400
HCC2279 [2]; 300 nM, DMSO control AUC in same experiment: 40085
  area under confluence curve: 25900
HCC2935 [3]; 300 nM, DMSO control AUC in same experiment: 15413
  area under confluence curve: 16200
HCC4006 [4]; 300 nM, DMSO control AUC in same experiment: 10921
  area under confluence curve: 8430
HCC827 [5]; 300 nM, DMSO control AUC in same experiment: 43928
  area under confluence curve: 45500
II-18 [6]; 300 nM, DMSO control AUC in same experiment: 7080
  area under confluence curve: 8360

## CCN1CCN(Cc2ccc(Nc3ncc(F)c(-c4cc(F)c5nc(C)n(C(C)C)c5c4)n3)nc2)CC1 [Abemaciclib]
H1975 [1]; 100 nM, DMSO control AUC in same experiment: 14522
  area under confluence curve: 13800
HCC2279 [2]; 100 nM, DMSO control AUC in same experiment: 27284
  area under confluence curve: 22900
HCC2935 [3]; 100 nM, DMSO control AUC in same experiment: 11459
  area under confluence curve: 8290
HCC4006 [4]; 100 nM, DMSO control AUC in same experiment: 10921
  area under confluence curve: 9680
HCC827 [5]; 100 nM, DMSO control AUC in same experiment: 48895
  area under confluence curve: 48500
II-18 [6]; 100 nM, DMSO control AUC in same experiment: 13556
  area under confluence curve: 14000

## COc1nnc2ccc(N3CCC(c4ccc(OCCN5CCN(C)C(=O)[C@H]5C)cc4)CC3)nn12
H1975 [1]; 300 nM, DMSO control AUC in same experiment: 14522
  area under confluence curve: 6020
HCC2279 [2]; 300 nM, DMSO control AUC in same experiment: 27284
  area under confluence curve: 21500
HCC2935 [3]; 300 nM, DMSO control AUC in same experiment: 11459
  area under confluence curve: 13000
HCC4006 [4]; 30 nM, DMSO control AUC in same experiment: 10921
  area under confluence curve: 6660
HCC827 [5]; 300 nM, DMSO control AUC in same experiment: 48895
  area under confluence curve: 42000
II-18 [6]; 30 nM, DMSO control AUC in same experiment: 18996
  area under confluence curve: 14400

## Cn1cc(CNCC2CCN(c3ncc(C(=O)NO)cn3)CC2)c2ccccc21 [Quisinostat]
H1975 [1]; 10 nM, DMSO control AUC in same experiment: 20657
  area under confluence curve: 8960
HCC2279 [2]; 10 nM, DMSO control AUC in same experiment: 29252
  area under confluence curve: 18800
HCC2935 [3]; 10 nM, DMSO control AUC in same experiment: 13875
  area under confluence curve: 8250
HCC4006 [4]; 10 nM, DMSO control AUC in same experiment: 16638
  area under confluence curve: 11600
HCC827 [5]; 10 nM, DMSO control AUC in same experiment: 27404
  area under confluence curve: 25100
II-18 [6]; 10 nM, DMSO control AUC in same experiment: 7080
  area under confluence curve: 3280

## O=C(c1cc(Cc2n[nH]c(=O)c3ccccc23)ccc1F)N1CCN(C(=O)C2CC2)CC1 [Olaparib]
H1975 [1]; 1000 nM, DMSO control AUC in same experiment: 15857
  area under confluence curve: 12200
HCC2279 [2]; 1000 nM, DMSO control AUC in same experiment: 14404
  area under confluence curve: 14700
HCC2935 [3]; 1000 nM, DMSO control AUC in same experiment: 19215
  area under confluence curve: 20800
HCC4006 [4]; 1000 nM, DMSO control AUC in same experiment: 18415
  area under confluence curve: 19900
HCC827 [5]; 1000 nM, DMSO control AUC in same experiment: 21320
  area under confluence curve: 20700
II-18 [6]; 1000 nM, DMSO control AUC in same experiment: 11834
  area under confluence curve: 10800

## C[C@@H](Nc1cc(F)cc(F)c1)c1cc(C(=O)N(C)C)cc2c(=O)cc(N3CCOCC3)oc12
H1975 [1]; 1000 nM, DMSO control AUC in same experiment: 20657
  area under confluence curve: 18600
HCC2279 [2]; 1000 nM, DMSO control AUC in same experiment: 29252
  area under confluence curve: 24500
HCC2935 [3]; 1000 nM, DMSO control AUC in same experiment: 13875
  area under confluence curve: 10800
HCC4006 [4]; 1000 nM, DMSO control AUC in same experiment: 16638
  area under confluence curve: 13600
HCC827 [5]; 1000 nM, DMSO control AUC in same experiment: 27404
  area under confluence curve: 24900
II-18 [6]; 1000 nM, DMSO control AUC in same experiment: 18482
  area under confluence curve: 11000

## Cn1cnc2c(F)c(Nc3ccc(Br)cc3Cl)c(C(=O)NOCCO)cc21 [Selumetinib] + C=CC(=O)Nc1cc(Nc2nccc(-c3cn(C)c4ccccc34)n2)c(OC)cc1N(C)CCN(C)C [osimertinib]
H1975 [7]; dosing schedule: sequential, osimertinib-only DTP control AUC in same experiment: 12533
  area under confluence curve: 2580
H1975 [7]; dosing schedule: upfront, osimertinib-only DTP control AUC in same experiment: 18969
  area under confluence curve: 10100
HCC2279 [8]; dosing schedule: sequential, osimertinib-only DTP control AUC in same experiment: 15997
  area under confluence curve: 8900
HCC2279 [8]; dosing schedule: upfront, osimertinib-only DTP control AUC in same experiment: 28057
  area under confluence curve: 9080
HCC2935 [9]; dosing schedule: sequential, osimertinib-only DTP control AUC in same experiment: 7139
  area under confluence curve: 12800
HCC2935 [9]; dosing schedule: upfront, osimertinib-only DTP control AUC in same experiment: 19044
  area under confluence curve: 9550
HCC4006 [10]; dosing schedule: sequential, osimertinib-only DTP control AUC in same experiment: 14882
  area under confluence curve: 9590
HCC4006 [10]; dosing schedule: upfront, osimertinib-only DTP control AUC in same experiment: 18913
  area under confluence curve: 11700
HCC827 [11]; dosing schedule: sequential, osimertinib-only DTP control AUC in same experiment: 18675
  area under confluence curve: 11400
HCC827 [11]; dosing schedule: upfront, osimertinib-only DTP control AUC in same experiment: 25542
  area under confluence curve: 11100
II-18 [12]; dosing schedule: sequential, osimertinib-only DTP control AUC in same experiment: 21014
  area under confluence curve: 16200
II-18 [12]; dosing schedule: upfront, osimertinib-only DTP control AUC in same experiment: 27084
  area under confluence curve: 14400
